In PubChem BioAssay AID1220 (Sanford-Burnham Center for Chemical Genomics, 2008):
Among all 190,000 compounds or so, about 1,300 (0.68%) were called active. Many of the other results were omitted from the sample, so actives are more common in it than they were. Values without a mark were called inactive. Rule as the data show it: active = inhibition above about 50%; inactive = the rest.

Target: Mannose-6-phosphate isomerase (Homo sapiens) (UniProt P34949)
Experiment: human PMI inhibitors, high substrate, primary screen, biochemical, fluorescence intensity, high mannose 6-phosphate (AID 1220)
Conditions: recombinant PMI enzyme, coupled fluorescence intensity; at 20 µM; hits give high values

Sequence of Mannose-6-phosphate isomerase (Homo sapiens) (P34949 whole entry, looked up): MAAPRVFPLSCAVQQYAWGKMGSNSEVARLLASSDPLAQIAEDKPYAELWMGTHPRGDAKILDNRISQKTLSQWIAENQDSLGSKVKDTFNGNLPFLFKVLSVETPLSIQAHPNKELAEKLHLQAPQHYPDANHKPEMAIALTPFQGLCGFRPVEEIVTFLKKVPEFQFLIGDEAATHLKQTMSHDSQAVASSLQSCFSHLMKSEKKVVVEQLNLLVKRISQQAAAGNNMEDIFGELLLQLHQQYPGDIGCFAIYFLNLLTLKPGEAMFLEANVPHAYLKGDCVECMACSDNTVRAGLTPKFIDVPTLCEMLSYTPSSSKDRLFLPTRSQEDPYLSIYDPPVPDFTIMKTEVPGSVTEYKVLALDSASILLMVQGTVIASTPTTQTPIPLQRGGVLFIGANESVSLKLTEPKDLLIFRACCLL

| SMILES | inhibition |
| --- | --- |
| CC12CN3CC(C)(CN(C1)C3c1c[nH]c3ccccc13)C2=O (stereo not drawn) | 3.5% |
| Cc1ccc(NC(=O)Nc2cccn(Cc3c(F)cccc3Cl)c2=O)cc1 | 55.7% (active) |
| COc1ccccc1Cn1c(/C=C/c2ccccc2)nc2ccccc21 | 4.9% |
| O=S(=O)(/N=C/c1c(O)ccc2ccccc12)c1cccs1 | 27.7% |
| O=c1/c(=C/c2ccc(CNS(=O)(=O)c3ccccc3)o2)sc2n1CCN=2 | 13.7% |
| C=CCn1c(O)c(CN2CCN(Cc3ccccc3)CC2)c(C)c(C#N)c1=O | 15.6% |
| Clc1ccc(-c2cn3cc(Br)ccc3n2)cc1Cl | -15.2% |
| O=C(COc1cccc(C(F)(F)F)c1)N1CCN(c2ccccc2O)CC1 | -5.8% |
| Cc1c(N=C2C(=O)Nc3ccccc32)c(=O)n(-c2ccccc2)n1C | 14.2% |
| O=C(NCC1OCCCN1S(=O)(=O)c1cc(F)ccc1F)C(=O)NC1CCCCC1 (stereo not drawn) | -0.8% |
| O=C(O)Cc1c(O)ccc2ccccc12 | 9.9% |
| COc1cc(CNc2ccc(N3CCCC3)cc2)ccc1OCc1ccccc1F | 55.7% (active) |
| COc1ccc(CC(=O)NNC(=O)c2cccs2)cc1 | -0.3% |
| Cc1c(C(=O)NC(C)CCc2ccccc2)cccc1[N+](=O)[O-] (stereo not drawn) | 10.1% |
| Cc1nc2ccc(NC(=S)N3CCOCC3)cc2nc1C | 45.1% |
| CCOC(=O)c1nc(C)n(-c2cc(OC)c(Cl)cc2Cl)n1 | -10.2% |
| CC(=O)Oc1ccc2c(C)cc(=O)oc2c1 | 2% |
| O=C(Oc1c(CN2CCOCC2)cc(Cl)c2cccnc12)c1ccc(F)cc1 | 40.1% |
| Cc1cc(C)c2nc(N)sc2c1 | 7.6% |
| O=C(CNCCC1=CCCCC1)Nc1ccccc1N1CCCCC1 | -0.7% |
| CN(C)c1ccc2c(O)cc(=O)n(C)c2c1 | 56.1% (active) |
| CCc1ccc(C2CC(=O)N3CN(c4ccccc4)CSC3=C2C#N)cc1 (stereo not drawn) | -47.1% |
| O=C(CNC(=S)N(CCCN1CCOCC1)Cc1cccs1)N1CCOCC1 | -1.9% |
| COc1ccc2cc3cc(C(=O)NCCN4CCN(Cc5ccccc5)CC4)oc3nc2c1 | -5.6% |
| CCN(CC)CCCNC1=C(Cl)C(=O)c2ccccc2C1=O | 58.1% (active) |

| SMILES | inhibition |
| --- | --- |
| Oc1ccc(N=Cc2ccc(-c3cccs3)s2)cc1 | 55.3% (active) |
| COc1cc(-c2nc3ccccn3c2/N=C/c2cccc(OC)c2O)ccc1O | 61.6% (active) |
| N=C1S/C(=C\c2ccccc2F)C(=O)N1c1ccc(F)cc1 | 3.1% |
| CC(=O)Nc1cccn(Cc2c(Cl)cccc2Cl)c1=O | 8.5% |
| C(=N\Nc1nc(N2CCOCC2)nc(N2CCOCC2)n1)/c1ccncc1 | -1% |
| CCOc1cc(C(c2c(C)[nH][nH]c2=O)c2c(C)[nH][nH]c2=O)ccc1O | 49.7% |
| COC(=O)C1=C2SC(C)C(=O)N2C(N)=C(C#N)C1c1cc(OC)c(OC)c(OC)c1 (stereo not drawn) | 24.2% |
| Cc1nc2ccc3[nH]snc3c2n1 | 2.6% |
| COc1c(Cl)cc(C(=O)Nc2ccccc2C(=O)O)cc1Cl | 0.7% |
| O=C1CCCC2=C1C(c1cccc(O)c1)c1c(ccc3ncccc13)N2 (stereo not drawn) | 35.4% |
| O=C(CSCc1ccccc1)N1CCN(Cc2ccc3c(c2)OCO3)CC1 | 9.8% |
| CCNC(=S)Nc1ccc(S(=O)(=O)Nc2cc(C)nc(C)n2)cc1 | -7.6% |
| O=C(CCNC(=O)Cn1ccc2ccccc2c1=O)NCCCN1CCN(c2ccc(F)cc2)CC1 | -5.7% |
| COc1ccc(N=CC2=C(O)c3ccccc3C2=O)cc1 | 5.6% |
| c1ccc(-n2cnc3ccccc32)cc1 | -1.2% |
| COCCNS(=O)(=O)c1cc(OC)ccc1OC | 8.6% |
| C/C(=N\NC(=O)c1nn(C)c(C)c1Br)c1ccc(NC(=O)c2ccccc2F)cc1 | 10.7% |
| O=c1c2ccccc2nc(-c2ccccc2Cl)n1O | -7.6% |
| O=C(NCc1cccnc1)NC1CCCN1S(=O)(=O)c1ccc(Cl)cc1 (stereo not drawn) | -3.5% |
| CC(C)(C)/C(COc1ccccc1[N+](=O)[O-])=N/O | 5.7% |
| CCOC(=O)N1CCN(C(=O)CSCc2ccc(Br)cc2)CC1 | 1.1% |
| COc1cc(C2Nc3ccc4ncccc4c3C3=C2C(=O)CCC3)cc(OC)c1O (stereo not drawn) | 42.6% |
| COc1ccccc1CNc1nc2nc3c(c(=O)n2[nH]1)CCC3 | 4.2% |
| O=C1CCCC/C1=C\Nc1ccc(O)cc1 | 25% |
| O=C(Nc1ccc(F)cc1)c1cccc(N2C(=O)C3C4CCC(C4)C3C2=O)c1 (stereo not drawn) | 9.3% |

| SMILES | inhibition |
| --- | --- |
| COc1ccc(C2=NN(C(=O)CSc3ncccn3)C(c3cccc(OC)c3OC)C2)cc1 (stereo not drawn) | 0.9% |
| CCN1C(=O)c2cccc3c(S(=O)(=O)NCc4ccccn4)ccc1c23 | -3.8% |
| COc1cccc(C(=O)Nc2cccc(-c3ccc4nncn4n3)c2)c1OC | -2.3% |
| CCOC(=O)CN1C(=O)S/C(=C/c2ccc(N3CCCCC3)o2)C1=O | 24.1% |
| COc1cc(OC)cc(C(=O)NNC(=S)NCc2ccco2)c1 | -10.1% |
| c1ccc2cc3c(NCCN4CCOCC4)ccnc3cc2c1 | 57% (active) |
| N#CC1=C(N)Oc2c(ccc3ccccc23)C1c1ccsc1 (stereo not drawn) | 53.2% (active) |
| Cc1ccc(N=Cc2cc(Br)cc(Cl)c2O)cc1 | 50.8% (active) |
| CC1=CC(C)(C)N(C(=O)CCl)c2cc(C)ccc21 | -1.9% |
| Cc1ccc2c(c1)nnn2C1CCN(S(=O)(=O)c2ccc(C(=O)O)cc2)CC1 | 3.6% |
| CCCCCOC(=O)CSc1nc2c(c(=O)[nH]c(=O)n2C)n1CCc1ccccc1 | 107% (active) |
| CC(NC(=O)CSCc1ccccc1Br)c1ccccc1 (stereo not drawn) | 4.4% |
| Cn1cc(C(c2ccccn2)c2cn(C)c3ccccc23)c2ccccc21 | -0.8% |
| COc1cc(C2C(C#N)=C(C)NC3=C2C(=O)CC(C)(C)C3)cc(OC)c1O (stereo not drawn) | 66.5% (active) |
| O=C(c1cc(F)c(F)cc1Cl)N1CCN(c2ccc([N+](=O)[O-])c3ncccc23)CC1 | 46.1% |
| CCCCn1c(NC(=O)c2ccccc2Cl)c(C#N)c2nc3ccccc3nc21 | 53.7% (active) |
| CC1=CC(=O)C(C(C)C)=C/C1=N\OC(=O)c1cccc2nc(C)oc12 | 9.2% |
| COc1cc(CN2CCN(C(=O)CC(C)C)CC2)cc(OC)c1O | 55.5% (active) |
| CCCCOc1ccc(Nc2nc(C)cc(C)c2C#N)cc1 | 6.1% |
| CC1=C(C)C(=O)C(CCCCC#CCCCC#CCO)=C(C)C1=O | 19.9% |
| CCOC(=O)c1c2ccc(OCC(=O)N/N=C/c3ccc(Cl)cc3)cc2n2ccccc12 | 48.6% |
| CN1CCN(S(=O)(=O)c2ccc(NC(=O)c3csc4ccccc34)cc2)CC1 | -13.4% |
| Cc1nc(N)sc1-c1csc(N(C)c2ccc(O)cc2)n1 | 56.3% (active) |
| O=C(c1cccc(F)c1)N1CCN(c2ccc([N+](=O)[O-])c3cccnc23)CC1 | 62.3% (active) |
| CCN(CC)c1ccc(/C=N/N2CCOCC2)cc1 | 14.3% |

| SMILES | inhibition |
| --- | --- |
| Cc1cc2n(n1)SC(Nc1ccccc1)N2 (stereo not drawn) | -0.8% |
| CN(C)/C=C/C(=O)c1cc(N2CCOCC2)ccc1[N+](=O)[O-] | 55.9% (active) |
| Nc1nc2c(s1)COc1ccccc1-2 | 11.1% |
| COc1cc(C=C2C(=O)c3ccccc3C2=O)cc(OC)c1OC | -22.9% |
| O=c1cc(-c2ccccc2)c2ccccc2[nH]1 | 10% |
| O=C(COc1cccnc1[N+](=O)[O-])NCc1cccs1 | 3% |
| CN1CCN(c2ccc(Cl)cc2NC(=O)CCN2C(=O)c3ccccc3C2=O)CC1 | -10.2% |
| Cc1cccc(NS(=O)(=O)c2cc(C(=O)N3CCOCC3)ccc2Cl)c1 | 6.8% |
| CCc1cc[n+](-c2nc3ccccc3nc2C(=C=[N-])C#N)cc1 | 14.8% |
| CCOc1cc(N2CCOCC2)c(OCC)cc1NC(=O)CSc1cccc[n+]1[O-] | 16.7% |
| CCOc1cc(NC(=S)NCCCN2CCOCC2)c(OCC)cc1NC(=O)c1ccc(C)cc1 | 52.6% (active) |
| O=C(N/N=C/C(Br)=C/c1ccccc1)C1CC1 | 14.3% |
| CC(=O)Cc1nsc(NC(=O)c2ccccc2)n1 | 6.4% |
| CCOC(=O)Nc1cc(OC)c(OC)cc1Cc1nccc2cc(OC)c(OC)cc12 | -1.9% |
| CCOC(=O)N1CCC(N2C(=O)c3ccccc3C2Nc2cc(Cl)c(OC)cc2OC)CC1 (stereo not drawn) | 21.3% |
| CC(C)CN(C(=O)CN1CCN(c2ccc(O)cc2)CC1)c1c(N)n(CC(C)C)c(=O)[nH]c1=O | 52.3% (active) |
| Cc1ccc(OCCOc2ccc(Br)cc2/C=N\NC(N)=O)cc1 | 4% |
| CN1c2cccc3cccc(c23)N(C)C1c1cccs1 | 58.6% (active) |
| COc1cc(N)c(Cc2nccc3cc(OC)c(OC)cc23)cc1OC | 56.4% (active) |
| COc1cc(C(=O)O/N=C2\CCCc3c2ccc(OC)c3[N+](=O)[O-])cc(OC)c1OC | 13.8% |
| COc1ccc(-c2nn(CCC#N)cc2/C=N/O)cc1OC | 10.3% |
| O=[N+]([O-])c1cc(CN2CCOCC2)c2cccnc2c1O | 40.5% |
| COc1cc(/C=N/Nc2nc(N3CCCC3)nc(N3CCCC3)n2)ccc1O | 5.1% |
